Compound activity: PubChem BioAssay, National Center for Advancing Translational Sciences (NCATS)
HEK293 viab: GF-AFC viability counterscreen for inhibitors of alpha-synuclein gene (SNCA) expression. HEK-293-SNCA-luc viability, GF-AFC fluorescence, 24 h. Potency, µM (doses to about 57.1 µM), inactives show at the top dose activity change, negative = cytotoxicity, hits mostly cytotoxic. 150,000 compounds, 0.12% hits;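 note: 0% = DMSO-treated cells and -100% = medium-only wells without cells; nearly all actives have a fitted effect of over 30% in size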
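Cytotoxicity counterscreen: after 24 h compound treatment of genome-edited SNCA-luciferase HEK-293 cells, live-cell protease substrate GF-AFC read by fluorescence after 30 min; activity scaled between DMSO (0%) and medium-only (-100%), curves Hill-fitted.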
hNpr1 antagonist: Natriuretic polypeptide receptor (hNpr1) antagonism - Primary qHTS; HEK293 hNpr1 GloSensor cGMP, ANP-stimulated luminescence; Potency, µM (highest dose often 46.3 µM), for the others: at the top dose activity change, negative = inhibition, usual class: inhibitors; 76,000 compounds, 1.6% hits; AID 1347048, 2019; calls by dose curve; note: nearly all actives have a fitted effect of over 60% in size
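Compound pre-incubated 30 min at room temperature on GloSensor-loaded HEK293 cells stably carrying hNpr1 and the pGS-40F cGMP biosensor. Stimulation uses hNppA at 0.1 nM final; luminescence is taken at baseline and 20 min post-agonist.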
HEK293 tox: Cytotoxic Profiling in HEK 293 Cell Line of Diverse Libraries Using Quantitative High-Throughput Screening. 94,000 compounds, 6.6% hits. AID 1345083, 2018. Potency, µM (titrated, usually from 115 µM), inactives show at the top dose activity change, negative = cytotoxicity, most hits filed as inhibitors. HEK 293 viability, ATP luminescence (CellTiter-Glo), 48-72 h; note: nearly all actives have a fitted effect of over 60% in size
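qHTS cytotoxicity; HEK 293, 250 cells/well; compound pinned; 48 or 72 hr, 37 degree Celsius, 5% CO2, 95% humidity; CellTiter-Glo, 10 min RT; luminescence (ATP).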
SNCA expr inhib: Primary qHTS assay for inhibitors of alpha-synuclein gene (SNCA) expression. Potency, µM (doses to about 57.2 µM), inactives show top-dose activity change, negative = inhibition, hits mostly inhibitors. HEK-293 SNCA-luciferase knock-in, luminescence, 24 h. AID 1671194, 2021. 140,000 compounds, 0.17% hits;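 note: plate controls were DMSO cells for no effect and cell-free wells for full effect; nearly all actives have a fitted effect of over 45% in size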
FLuc inh: Firefly luciferase inhibition profiling of diverse chemical library using quantitative high-throughput screening | purified P. pyralis luciferase, luminescence, biochemical | Potency, µM (series often up to 115 µM), hits mostly inhibitors | 76,000 compounds, 2.5% hits | AID 1347043, 2019; note: nearly all actives have a fitted effect of over 65% in size
Target sequence (P08659 whole entry, looked up): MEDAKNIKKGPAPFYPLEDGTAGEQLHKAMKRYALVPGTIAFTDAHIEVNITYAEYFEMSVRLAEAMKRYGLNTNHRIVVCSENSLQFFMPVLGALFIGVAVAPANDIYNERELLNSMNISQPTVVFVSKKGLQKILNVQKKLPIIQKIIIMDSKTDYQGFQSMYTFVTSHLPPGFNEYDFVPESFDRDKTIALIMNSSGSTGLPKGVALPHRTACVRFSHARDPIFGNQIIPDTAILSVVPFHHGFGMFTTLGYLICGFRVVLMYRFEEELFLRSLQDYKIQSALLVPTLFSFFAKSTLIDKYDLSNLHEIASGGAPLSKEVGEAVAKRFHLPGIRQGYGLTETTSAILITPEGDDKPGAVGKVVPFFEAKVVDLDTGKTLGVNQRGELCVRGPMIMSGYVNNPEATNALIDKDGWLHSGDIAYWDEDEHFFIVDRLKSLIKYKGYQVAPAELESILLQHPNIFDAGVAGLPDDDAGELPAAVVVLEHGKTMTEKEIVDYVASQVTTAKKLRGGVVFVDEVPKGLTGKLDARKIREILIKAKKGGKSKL
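Luminescence read by CCD imaging after purified firefly luciferase (10nM final) was added to substrate buffer holding 10uM D-luciferin and 10uM ATP, pH 7.5, pre-dosed with compound.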
NIH3T3 tox: Cytotoxic Profiling in NIH 3T3 Cell Line of Diverse Libraries Using Quantitative High-Throughput Screening | NIH 3T3 viability, CellTiter-Glo ATP luminescence, 48-72 h | Potency, µM (highest dose often 96.7 µM), for the others: at the highest dose activity change, negative = cytotoxicity, actives largely listed as inhibitors | 94,000 compounds, 4.3% hits; note: nearly all actives have a fitted effect of over 55% in size
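Mouse fibroblast NIH 3T3 cells, 400 per well, received compound via pintool and were incubated for 48 or 72 hr prior to CellTiter-Glo ATP luminescence measurement.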
* hit, by the source's call; i = inactive; ? = inconclusive; nt = no result given; [ ] = remark or other dose. Only some compounds are listed: those with a hit (about 7.4% of all), similar ones and a draw of the others. Unless noted, calls come from the whole dose curve; as a rule, active = well fitted curve in the direction sought with a large enough effect; inconclusive = small, poorly fitted or top-dose-only effect, or another doubt; inactive = no such curve, though single readings can be large; an effect the other way counts as inactive or inconclusive. Unless noted, % is set by controls: 0 for no effect and ±100 for the full control effect; potency is the fitted concentration of half-maximal effect.

SMILES	HEK293 viab	hNpr1 antagonist	HEK293 tox	SNCA expr inhib	FLuc inh	NIH3T3 tox
CN(C)c1cccc(C(=O)NCC2CCN(c3cc(-c4ccc(Cl)cc4)[nH]n3)CC2)c1	-23%	-27%	?	-1%	?	40µM*
Clc1ccc(-c2nnc([C@H]3CCN(Cc4ccco4)C3)o2)cc1	3%[87.6 µM]	-6%[70.6 µM]	-21%[172 µM]	122%[87.6 µM]	45µM*	-37%[174 µM]
COc1ccc(-c2cc3nc4c(c(=O)n3[nH]2)CCN(C(=O)COc2ccccc2C)C4)cc1	-4%	-10%	-24%	34%	14µM*	-19%
COc1ccc(NC(=O)N2Cc3[nH]cnc3C[C@H]2c2nc(-c3ccccc3)no2)cc1	?	-21%[70.6 µM]	?	127%[87.6 µM]	40µM*	32µM*
O=C(O)CCn1ncc2cc(OCC3CCN(C(=O)CC4CC4)CC3)ccc21	0%[87.6 µM]	6%[70.6 µM]	3%[172 µM]	-2%[87.6 µM]	?	50µM*
O=C(O)Cc1cccn1-c1ccc(Cl)cc1	9%	3%	-4%	7%	i	i
O=C(NCCc1noc(-c2ccncc2)n1)c1ccccc1	-9%[12.5 µM]	-21%	11%	-18%	i	-15%
O=C(NC[C@H]1O[C@H](Cc2cc(-c3ccc(F)cc3)on2)CC[C@@H]1O)c1ccc(F)cc1	-9%[87.6 µM]	16µM*	?	15%[87.6 µM]	40µM*	?
CC(=O)Nc1cccc(-c2cnc3n[nH]c(-c4ccc5c(c4)OCO5)c3n2)c1	?	-26%[70.6 µM]	22µM*	7.1µM*	?	25µM*
CCNC(=O)N1CCC(Oc2ccccc2)C1 (stereo not given)	4%	-13%	8%	-7%	i	i
COc1ccc(F)cc1-c1cccc(C(=O)NCCNC(=O)Nc2ccccc2F)c1	nt	nt	20µM*	nt	nt	?
CC(C)CCN1CCOc2cc(C(=O)Nc3cccnc3)ccc2C1	-2%[87.6 µM]	-4%[70.6 µM]	112µM*	26%[87.6 µM]	i	-13%[138 µM]
COc1ccccc1CN(Cc1ccccc1C)C(=O)[C@H]1CCC[C@H](O)C1	-17%	2%	22µM*	-13%	i	-20%
CCOc1cc(C(=O)N2CCN(c3cc(-c4ccc(Cl)cc4)[nH]n3)CC2)cc(OCC)c1OCC	-11%	-5%	35µM*	?	i	32µM*
COc1cccc(N2C(=O)NC(=NC3CCCCC3)C23CCCN(Cc2ccc(N(C)C)cc2)C3)c1 (stereo not given)	?	nt	32µM*	?	nt	28µM*
Cc1nn(Cc2ccccc2)c(C)c1[C@@H]1C=C[C@@H](NS(=O)(=O)c2ccccc2)C1	-3%[87.6 µM]	-29%[70.6 µM]	?	?	i	?
Cc1ccc(CN2CC[C@H](c3nc4cc(C)ccc4o3)C2)cc1	8%[87.6 µM]	0%[70.6 µM]	?	41%[87.6 µM]	45µM*	?
CNC(=O)[C@H]1CN(C(=O)c2cccc(OC)c2)[C@]2(C)C(=O)N(CC3CC3)c3ccccc3[C@H]12	-14%[23.9 µM]	nt	-17%[57.5 µM]	-11%[25.6 µM]	nt	?
O=C(Nc1ccncn1)[C@@H]1C[C@@H](c2ccc(F)cc2)N(Cc2ccccc2)C1	-2%[87.6 µM]	-18%[70.6 µM]	100µM*	-4%[87.6 µM]	i	79µM*
CNC(=O)c1cc2cc(-c3c(C)noc3C)nc(-c3ccccc3OC)c2o1	-1%[87.6 µM]	1%[70.6 µM]	?	32%[87.6 µM]	i	?
O=C(N1CCC(c2nc(-c3ccccc3)no2)C1)C1(c2ccccc2)CC1 (stereo not given)	-9%	?	?	-14%	i	?
CC1=C[C@@H](CN2C(=O)C(C)=C(C)C2=O)[C@H](C(C)C)C[C@H]1Cc1nc2ccccc2[nH]1	?	?	22µM*	?	i	25µM*
COc1ccc(NC(=O)O[C@@H]2CO[C@H]3[C@@H]2OC[C@@H]3NS(=O)(=O)c2ccc(NC(C)=O)cc2)cc1	6%	-1%	-6%	8%	45µM*	?
C[C@H]1[C@@H]2[C@@H](O)C([C@H](C)C(=O)NCc3cccs3)CC[C@@]2(C)CC[C@@H]1NC(=O)c1cncnc1 (stereo not given in full)	-11%	-9%	-5%	-14%	i	-19%
CCOC(=O)c1ccccc1NC(=O)CN1C(=O)NC(c2ccc(C)cc2)C2=C1COC2=O (stereo not given)	-19%	-11%	32µM*	-20%	i	?
SMILES	HEK293 viab	hNpr1 antagonist	HEK293 tox	SNCA expr inhib	FLuc inh	NIH3T3 tox
COc1ccc(Nc2ccnc(N3CCCC(C(=O)NCc4ccc(F)cc4)C3)n2)cc1 (stereo not given)	?	nt	?	?	nt	28µM*
CC1=C[C@@H](CN2CCN(c3ccccn3)CC2)[C@H](C(C)C)C[C@H]1Cc1nnc(-c2ccccc2)o1	?	-28%	40µM*	-29%	i	?
O=C(NCc1ccc(F)cc1F)C1CCCCN1Cc1ccc(-c2ccsc2)cc1 (stereo not given)	-5%	nt	28µM*	-17%	nt	?
O=C1NC2(CCN(Cc3ccc(OC(F)(F)F)cc3)C2)Oc2ccccc21 (stereo not given)	-5%	8%	?	-29%	i	?
Cc1ccc(CN2CCN(C(=O)C3CCCN(C(=O)c4ccccc4)CCC(=O)NCC3)CC2)cc1 (stereo not given)	6%	3%	i	-10%	i	-11%
COc1ccc(-n2c(=O)c3c(n2Cc2ccccc2)CN(C(=O)C2CCCO2)CC3)cc1 (stereo not given)	4%[87.6 µM]	2%[70.6 µM]	2%[172 µM]	2%[87.6 µM]	i	?
COC[C@H]1CCCN1Cc1nc(C2(O)CCN(Cc3ccc(F)cc3)CC2)cs1	-12%[87.6 µM]	-6%[70.6 µM]	?	-45%[87.6 µM]	i	-12%[174 µM]
COC[C@@H]1CN(Cc2ccc(C)cn2)C[C@H]1C(=O)NC1CC1	-14%	-12%	-2%	-22%	i	1%
COc1ccc(OC)c(NC(=O)C2CCN(c3cnc4nccnc4c3)CC2)c1	3%	-3%	40µM*	24%	i	?
O=S(=O)(Cc1ccccc1F)N1CCCC(Cc2noc(-c3cnccn3)n2)C1 (stereo not given)	-21%	0%	?	0%	i	-9%
Cn1nccc1CN1CCCC2(COc3ccccc3C(=O)N2)C1 (stereo not given)	?	?	28µM*	?	i	8.9µM*
Cn1ccnc1C(=O)N1CCC(Cc2ccc(CCC(=O)N3CCCC3)cc2)CC1	-26%	nt	40µM*	-14%	nt	?
CC(C)CCN1CCOc2cc(C(=O)Nc3nccs3)ccc2C1	1%[87.6 µM]	-18%[70.6 µM]	100µM*	-13%[87.6 µM]	?	?
